Data from PubChem BioAssay AID1159580 (chemical genetic matrix, 2015).
Among all 5,500 compounds or so, about 2,000 (36%) were called active. Roughly 18% stayed inconclusive and do not appear here. No stated cut-off is given here; in the data, active means normalized growth mostly below about 0.91 (no sharp cut-off); inconclusive means no clear call, values can overlap the other calls; inactive means mostly above about 0.92. The list shows a part of the results.

Experiment: chemical genetic growth profiling, strain panel (AID 1159580);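 further: tested at 20 µM; growth read once vehicle control cultures reached saturation at 30 °C; 1 = growth at the plate median or of vehicle wells; lower values mean less growth of the strain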
Details: S. cerevisiae deletion strains, growth OD

Measured: normalized growth

Clc1cncc(Cl)c1N/N=C\C1CC2C=CC1C2 (stereo not drawn)
inactive: locus YAL013W, strain DEP1, active compounds read low 0.937 | locus YBR229C, strain ROT2, active compounds read low 0.939 | locus YCL061C, strain MRC1, active compounds read low 0.928 | locus YDL101C, strain DUN1, active compounds read low 0.926 | locus YDL134C, strain PPH21, active compounds read low 1.01 | locus YDR150W, strain NUM1, active compounds read low 0.915 | locus YEL061C, strain CIN8, active compounds read low 0.914 | locus YGR078C, strain PAC10, active compounds read low 0.967 | locus YJL187C, strain SWE1, active compounds read low 0.989 | locus YJR043C, strain POL32, active compounds read low 1 | locus YJR075W, strain HOC1, active compounds read low 0.935 | locus YLR058C, strain SHM2 (second series), active compounds read low 0.99 | locus YMR219W, strain ESC1, active compounds read low 0.988 | locus YMR263W, strain SAP30, active compounds read low 0.939 | locus YMR307W, strain GAS1, active compounds read low 0.878 | locus YNL153C, strain GIM3, active compounds read low 0.957 | locus YNL322C, strain KRE1, active compounds read low 0.986 | locus YNR030W, strain Alg12, active compounds read low 0.924 | locus YPL055C, strain LGE1, active compounds read low 0.872 | locus YPL241C, strain CIN2, active compounds read low 0.871
active: locus YHR030C, strain SLT2, active compounds read low 0.644 | locus YHR087W, strain rtc3, active compounds read low 0.874 | locus YLR039C, strain RIC1, active compounds read low 0.599 | locus YLR085C, strain ARP6, active compounds read low 0.74 | locus YLR262C, strain YPT6, active compounds read low 0.601 | locus YML094W, strain GIM5, active compounds read low 0.838 | locus YNL298W, strain CLA4 (second series), active compounds read low 0.799 | locus YPR135W, strain CTF4, active compounds read low 0.622
